# Experimental data published in PubChem BioAssay AID588473 (Sanford-Burnham Center for Chemical Genomics, 2011).
# The campaign covered roughly 350,000 compounds. About 1,600 (0.46%) were called active. For the sample, actives were picked, then their nearest neighbours and some compounds at random. Unmarked numbers belong to inactive results.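 The calls were made as follows: active = activation of at least 50%, plus an integration ratio under a set limit after plate pattern correction; inactive = the rest.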
# Test system: CRF-binding protein / CRF receptor 2 complex (human)
# Test: activators of CRF-R2 with CRF-BP – cell-based, HEK293, calcium dye fluorescence, uHTS, primary screen (AID 588473);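 also: plate controls were neutral control wells without compound for no effect and CRF at EC100 for full effect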
# Conditions: calcium dye fluorescence (FLIPR), at 13.2 µM, hits give high values, percent of saturating CRF peptide response
row,SMILES,activation
1,CCC1SC(CC)C(=O)N(CC(=O)NC2CCCCC2)C1=O (configuration not stated),-0.56%
2,CC1=CC2=NC(=O)/C(=C/c3coc4ccccc4c3=O)C(=N)N2O1,147% (active)
3,Cc1cnc(C(=O)Oc2cccc(Cl)c2Cl)cn1,-0.24%
4,CC1CCN(c2ccc3c(c2)S(=O)(=O)c2cc(C(=O)O)ccc2C3=O)CC1,3.35%
5,Clc1ccc2c(c1)C1=C(C(c3ccncc3)O2)C(c2ccc(Br)cc2)n2ncnc2N1 (configuration not stated),0.45%
6,Cc1ccc2c(c1)nnc1nnc(SCC(=O)O)n12,187% (active)
7,CCOCCc1c(O)nc(SCC(=O)NCc2ccco2)[nH]c1=O,0.28%
8,COCCCNC(=S)N(CCN(C)C)Cc1cc2cc3c(cc2[nH]c1=O)OCCO3,0.16%
9,Cc1cccc2c1-c1sc(C(=O)NCCCN3CCc4ccccc4C3)cc1CO2,3.21%
10,COc1ccc(C(=O)NC(=S)NC2CCCCC2)cc1,1.07%
11,CCc1ccc2oc(-c3ccc(N)cc3)nc2c1,0.69%
12,CCN(CC)c1ccc2cc(C(N)=O)/c(=N\NC(=O)c3ccncc3)oc2c1,264% (active)
13,CCCN(CCC)c1ccc(C(O)c2nnc(-c3ccccc3)o2)cc1 (configuration not stated),-0.49%
14,Cn1cccc1/C=C1\SC(=S)N(NC(=O)c2ccc(Cl)cc2)C1=O,0.66%
15,O=C(N1CCOCC1)N1CCOCC1,-0.16%
16,CCCn1c(C)cc(/C=C(\C#N)C(=O)OCC(=O)N(C)c2c(N)n(Cc3ccccc3)c(=O)[nH]c2=O)c1C,-1.33%
17,Cc1cccn2c(=O)c(/C=C3\SC(=S)N(CC(C)C)C3=O)c(NCCCOC(C)C)nc12,83% (active)
18,COc1ccc(Cl)cc1-n1c(=S)sc2c(=O)n(-c3ccc(F)cc3)c(SCC(=O)O)nc21,-1.84%
19,COc1cc(OC)cc(C(=O)NC(=S)N2CCN(c3ccc(C(F)(F)F)cc3[N+](=O)[O-])CC2)c1,2.06%
20,COc1cc(OC)c(-n2cc(-c3ccc(Cl)cc3)[nH]c2=O)cc1Cl,180% (active)
21,O=C1CCC/C=C/C[C@@H](CC(=O)N(CCO)Cc2ccccc2)C(=O)NC[C@H](c2ccccc2)O1,-0.44%
22,O=C(NC(Nc1nc2ccc([N+](=O)[O-])cc2s1)(C(F)(F)F)C(F)(F)F)c1ccccc1,69.9% (active)
23,OCCCNC(c1ccccc1)c1ccc(O)cc1 (configuration not stated),-1.4%

row,SMILES,activation
1,Cn1c(SCC(=O)N2CCCc3ccccc32)nc2ccccc2c1=O,3.16%
2,CC1=CC(=C(C#N)c2nc3ccccc3s2)C=C(C)N1c1ccc(F)cc1F,119% (active)
3,COc1cccc2cc(C(N)=O)/c(=N\NC(=O)c3ccccc3)oc12,-2.1%
4,Cc1ccc(C(CC(=O)O)NC(=O)c2ccc(S(=O)(=O)N3CCCC3)cc2)cc1 (configuration not stated),0.98%
5,N#C/C(=C\N1CCOCC1)S(=O)(=O)c1ccc(Cl)cc1,-0.74%
6,CC(C)NS(=O)(=O)c1ccc(NC(=O)C2CCCCC2)cc1,1.98%
7,c1ccc(C(=NNc2nc3ccccc3s2)c2ccccn2)cc1,5.4%
8,CCOc1ccc2nc(NCCNC(=O)C(C)(C)C)c(C)cc2c1,0.31%
9,CC(N=Cc1nc(-c2ccccc2)oc1O)c1ccccc1 (configuration not stated),-5.27%
10,Cc1cccc(C)c1N1CCN(S(=O)(=O)N2CCCCC2)CC1,152% (active)
11,N#C/C(=C\C1=C(N2CCOCC2)C(=C\c2ccccc2)/CC1)C(=O)Nc1ccccc1F,10.9%
12,Cc1ccc(-n2c(C)cc(C(=O)CN3C(=O)C(=O)N(C4CCCC4)C3=O)c2C)cc1,161% (active)
13,Nc1c(C(=O)c2cccs2)sc2nsc(SCCN3CCCCC3)c12,147% (active)
14,COc1cccc(-c2nnc(NC(=O)c3ccc(S(=O)(=O)N(CC(C)C)CC(C)C)cc3)o2)c1,98.1% (active)
15,CCOC(=O)Cc1cc(=O)[nH]c(=O)[nH]1,-0.34%
16,O=C(NC(=S)NC1CCS(=O)(=O)C1)c1cccc([N+](=O)[O-])c1 (configuration not stated),0.96%
17,CCCN(CCC)c1nc2c(C)cccn2c(=O)c1/C=C1/SC(=S)N(Cc2ccco2)C1=O,36.9%
18,O=C1/C(=C/c2ccc(F)cc2)SC(=S)N1NS(=O)(=O)c1ccccc1,-2.42%
19,COc1ccc(OCCCn2cccc2/C=C2/C(=N)N3OC(C)=CC3=NC2=O)cc1,4.44%
20,COc1ccc(-c2[nH]ncc2CN(C)Cc2cc(C)[nH]n2)c(F)c1,-4.41%
21,CCOc1ccc(NCCC(=O)c2ccc3c(c2)OCO3)cc1,-0.43%
22,CC(=O)OCC1(O)CC23CCC4c5ccoc5CCC4(C)C2CCC1C3 (configuration not stated),4.09%
23,O=C(Nc1ccc2ccccc2c1)/C(=C\c1ccc2c(c1)OCO2)NC(=O)c1ccco1,1.15%

row,SMILES,activation
1,O=C(COC(=O)C1(c2ccc(F)cc2)CCCC1)N1CCNC1=O,-1.56%
2,COc1cccc2cc(S(=O)(=O)c3ccc(C)cc3)/c(=N/NS(=O)(=O)c3ccc(C)cc3)oc12,2.38%
3,CC(=O)NC12CC3CC(C1)CC(C(=O)N1CCN(S(=O)(=O)c4cccs4)CC1)(C3)C2,-0.5%
4,Cc1ccc(S(=O)(=O)/N=C2\C=C(NS(=O)(=O)c3ccc(C)cc3)C(=O)c3ccccc32)cc1,-2.69%
5,Cc1cccn2c(=O)c3cc(C#N)c(=NC(=O)c4cccnc4)n(CC4CCCO4)c3nc12 (configuration not stated),56.4% (active)
6,CC1Sc2ccc(S(=O)(=O)CCC(=O)NCc3ccccc3Cl)cc2NC1=O (configuration not stated),-3.65%
7,Cc1ccc(S(=O)(=O)Nc2nc(CN3CCOCC3)nc3sc(C)c(C)c23)cc1,3.71%
8,N#Cc1c(C(F)(F)F)cc(-c2ccc(Cl)cc2)nc1SCC(=O)O,0.45%
9,Cc1cccn2c(=O)c(/C=C(\C#N)C(N)=O)c(N3CCCCCC3)nc12,-2.5%
10,CN(Cc1ccccc1Cl)C(=O)C1CCC(=O)N(CCc2cccc(F)c2)C1 (configuration not stated),0.61%
11,NC(=O)c1cc(-c2cccnc2)nc2ccc(Br)cc12,-0.32%
12,C/C(=N\NC(=O)c1cc2c(s1)CCC(C)C2)c1cccnc1 (configuration not stated),-0.26%
13,COc1cccc(/C=C2\SC(=S)N(CCCC(=O)N3CCOCC3)C2=O)c1,2.11%
14,O=C(CCN1CCN(c2ccccc2)CC1)NNC(=S)Nc1ccccc1,-0.17%
15,CC1(C)SC2c3ccccc3C(=O)N2[C@@H]1C(=O)NCc1ccco1 (some centres not stated),-0.83%
16,CCOC(=O)CSC1=N/C(=C/c2ccc(-n3cncn3)cc2)C(=O)N1C(C)=O,1.8%
17,CCCCCCc1cc2cc(-c3nnc(-c4ccccc4)o3)c(=O)oc2cc1O,269% (active)
18,COc1ccc(NC(=O)N(C)C[C@H]2Oc3ncc(C#C[C@@H](C)O)cc3C(=O)N([C@H](C)CO)C[C@H]2C)cc1,5.65%
19,COc1ccc2c(c1)OC(O)(C(F)(F)C(F)F)CC2=O (configuration not stated),66.2% (active)
20,CCCCN1C(N)=NC[C@@H]1CC1CCCCC1,-0.4%
21,CC1=C/C(=N\S(=O)(=O)c2ccccc2)C(C(C)C)=CC1=O,81.3% (active)
22,COc1ccc(-c2ocnc2C(=O)Nc2ccc3c(c2)CCC3)cc1,1.68%
23,C=CCOc1cccc(C2C(C(=O)c3ccc(C)o3)=C(O)C(=O)N2CCN2CCOCC2)c1 (configuration not stated),0.15%

row,SMILES,activation
1,COCCCNCC(=O)Nc1sc(C)c(C)c1C(=O)OC,-2.35%
2,Cc1cccc(N(C)C(=O)CN2C(=O)COc3ccc(S(=O)(=O)N4CCCCCC4)cc32)c1,21.6%
3,Cc1cccc(C(C)C)c1NC(=O)COC(=O)C1CC(=O)N(Cc2ccccc2)C1 (configuration not stated),-1.23%
4,C=CCOc1ccc(C2/C(=C(\O)c3c(C)[nH]c(C(=O)OC)c3C)C(=O)C(=O)N2CCN(C)C)cc1 (configuration not stated),-2.8%
5,Cc1nn(-c2ccc(F)cc2)c(Cl)c1/C=C(/CCC(=O)O)c1nc2ccccc2s1,0.68%
6,Cc1ccc(-c2nn(-c3ccccc3)cc2/C=C2\SC(=S)N(CCCCCC(=O)O)C2=O)o1,60.7% (active)
7,Cc1nn(C)cc1/C=C1\CCC/C(=C\c2cn(C)nc2C)C1=O,0.2%
8,O=C(N/N=C/c1cc(Br)c(O)c([N+](=O)[O-])c1)C(O)(c1ccccc1)c1ccccc1,-0.94%
9,COc1ccc(CNC(=O)CN2CCC(n3nnc4cc(F)ccc43)CC2)cc1,0.03%
10,CC(Oc1ccc2ccccc2c1)C(=O)NNC(=S)NC(=O)c1ccco1 (configuration not stated),58.2% (active)
11,Cc1ccc(O)c(NC(=S)NC(=O)COc2ccc(Br)cc2)c1,195% (active)
12,Cc1ccc(Nc2c(O)nc[nH]c2=O)cc1C,-0.7%
13,O=C(/C=C(O)/C=C/c1ccc(O)cc1)/C=C/c1ccc(O)cc1,123% (active)
14,CCN(Cc1ccncc1)C(=S)Nc1ccccc1C,-0.24%
15,Cc1cccc(CN2CCN(Cc3cnn(-c4ccccc4F)c3)CC2CCO)n1 (configuration not stated),-2.69%
16,CN(C)c1ccc(/C=C2\NC(=S)N(Cc3ccccc3)C2=O)cc1,191% (active)
17,Cc1cccc(CC2(O)C(=O)Nc3ccccc32)n1 (configuration not stated),-0.62%
18,O=C(O)C1OC(C(=O)O)C2C1C(F)(F)C2(F)F (configuration not stated),0.58%
19,N#Cc1cccc(CSc2ncnc(N)n2)c1,-1.54%
20,CC(=O)Nc1ccc(S(=O)(=O)N(C)c2ccc(OCC(=O)OCC(=O)N3CCCCC3)cc2)cc1,-1.11%
21,Cc1ccc(C(=O)N/C(=C\c2cccs2)C(=O)NCCc2ccccn2)cc1C,-0.29%
22,COc1ccc(C)cc1NC(=O)CSc1nnc(CC(=O)Nc2ccccc2F)n1C,3.27%
23,CCCCCCSc1ccc([C@@H]2[C@@H]3C(=O)N(CC)C(=O)[C@@H]3[C@]3(C(=O)OC)CCCCN23)cc1OC,5.06%
